From PubChem BioAssay (Tox21)
Records with an inconclusive call do not appear. The source made the active and inactive calls. Unless noted, calls come from the whole dose curve.

Tests used:
[1] = Nuclear factor erythroid 2-related factor 2/antioxidant responsive element (Nrf2/ARE) small molecule agonists: luciferase reporter gene qHTS assay in human keratinocytes (AID 1919969); note: nearly all actives have a fitted effect of over 35% in size; note: potency is the fitted concentration of half-maximal effect
[2] = target: KiSS-1 receptor (Homo sapiens) (UniProt Q969F8); test: Human kisspeptin (KISS1R) small molecule agonists, calcium flux assay in KISS1R-HEK293 cells (AID 1920064; active = well fitted activation curve with a large enough effect in the repeat runs)
Procedure, shortened: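 Cells plated and incubated 18 h; dye added, 1 h at 37 C; compounds in DMSO pinned in; signal read at 480/540 nm every second for 3 min. Each compound tested at 15 concentrations in triplicate.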

[3] = G protein-coupled receptor (GPCR) small molecule agonists, calcium flux assay: HEK293 wild type cell line counter screen (AID 1920065)
Procedure, shortened: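 Counter-screen of the Tox21 10K library for non-specific calcium release: dye-loaded cells received compounds in DMSO and were monitored by kinetic fluorescence (480/540 nm, 3 min). Fifteen concentrations, run in triplicate.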

[4] = p53 small molecule agonists, cell-based qHTS assay with human liver microsomes (AID 1963577);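 note: p53 response element beta-lactamase reporter cells with liver microsomes plus NADPH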
Procedure, shortened: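 In this qHTS, p53 response-element beta-lactamase cells receive test compound together with a microsome/NADPH activating system (0.5 mg/mL final each) and are incubated 16 h at 37 C before LiveBLAzer fluorescence detection.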

[5] = p53 small molecule agonists, cell-based qHTS assay with human liver microsomes: qHTS cell viability counter screen (AID 1963579); note: nearly all actives have a fitted effect of over 45% in size
Procedure, shortened: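 Metabolically activated exposure: compounds, human liver microsomes and NADPH (0.5 mg/mL final apiece) were added to p53RE-bla cells seeded 5 h earlier, left 16 h at 37 C, and then assessed for viability by CellTiter-Glo luminescence.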

[6] = p53 small molecule agonists, cell-based qHTS assay with rat liver microsomes: qHTS cell viability counter screen (AID 1963580); note: nearly all actives have a fitted effect of over 45% in size
Procedure, shortened: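 Intracellular ATP, by CellTiter-Glo luminescence, defines viability. HCT-116 p53RE-bla cells, 4,000 per well, were compound-treated in the presence of rat liver microsomes and NADPH for 16 h at 37 C.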

[7] = p53 small molecule agonists, cell-based qHTS assay (AID 1963582; active = well fitted activation curve with a large enough effect in the signal ratio in the repeat runs, not every such curve was filed as active; the % refers to the signal ratio)
Procedure, shortened: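 Quantitative HTS in p53RE-bla cells: after a 5 h settling period, compounds delivered in DMSO were left on cells for 16 h at 37 C, and reporter induction was measured as fluorescence following 2 h substrate loading.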

[8] = target: 5-hydroxytryptamine receptor 2A (Homo sapiens) (UniProt P28223); test: 5-hydroxytryptamine receptor 2A (HTR2A) small molecule antagonists, cell-based qHTS assay (AID 1963586); note: nearly all actives have a fitted effect of over 45% in size
Procedure, shortened: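 Antagonist-mode intracellular calcium assay: DOI (4 nM) added after 5 min compound pre-incubation at room temperature to dye-loaded HTR2A-CHO cells. Fluorescence followed for 3 min, sampled every second.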

[9] = target: 5-hydroxytryptamine receptor 2A (Homo sapiens) (UniProt P28223); test: 5-hydroxytryptamine receptor 2A (HTR2A) small molecule agonists, cell-based qHTS assay (AID 1963587); note: nearly all actives have a fitted effect of over 30% in size
Procedure, shortened: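 Kinetic calcium-flux fluorescence (2 min, 1 sec intervals) after compound addition in agonist mode. HTR2A-CHO cells were cultured 18 h, then dye-loaded 1 h at 37 C.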

[10] = target: Muscarinic acetylcholine receptor M1 (Homo sapiens) (UniProt P11229); test: Cholinergic receptor muscarinic 1 (CHRM1) small molecule antagonists, cell-based qHTS assay (AID 1963588); note: nearly all actives have a fitted effect of over 40% in size
Procedure, shortened: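 CHRM1-CHO calcium-flux assay, antagonist mode. Cells were seeded 18 h, dye-loaded 1 h at 37 C and given compound for 5 min at RT, then acetylcholine was added at 50nM. FDSS fluorescence was read 3 min; 15 concentrations, three runs.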

[11] = target: Muscarinic acetylcholine receptor M1 (Homo sapiens) (UniProt P11229); test: Cholinergic receptor muscarinic 1 (CHRM1) small molecule agonists, cell-based qHTS assay (AID 1963589); note: nearly all actives have a fitted effect of over 35% in size
Procedure, shortened: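 Agonist-mode qHTS in CHO cells stably carrying human muscarinic M1. Intracellular calcium is tracked by fluorescence every second after compound transfer; each compound runs at 15 concentrations in three independent runs.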

[12] = cAMP Responsive Elements (CRE) small molecule agonists, cell-based qHTS assay (AID 1963590)
Procedure, shortened: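 Agonist mode qHTS in CRE-bla HEK 293T cells: compounds dosed from DMSO for 3 h at 37 C/5% CO2, followed by LiveBLAzer B/G FRET substrate for 2 h at room temperature.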

[13] = target: Beta-2 adrenergic receptor (Homo sapiens) (UniProt P07550); test: Adrenergic beta2 receptor (ADRB2) small molecule antagonists, cell-based qHTS assay (AID 1963592); note: series mostly up to about 92 µM; nearly all actives have a fitted effect of over 50% in size
Procedure, shortened: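 Cells (CHO, stable ADRB2 overexpression) incubated 18-20hr at 37C; compounds added from DMSO; agonist mix (1nM isoproterenol, 100uM IBMX, 25uM Ro-20-1724) added; 0.5hr RT; d2-cAMP and anti-cAMP-cryptate added; 1hr RT; 665/615 nm read.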

[14] = target: Beta-2 adrenergic receptor (Homo sapiens) (UniProt P07550); test: Adrenergic beta2 receptor (ADRB2) small molecule agonists, cell-based qHTS assay (AID 1963593);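 note: CHO cells stably overexpressing human ADRB2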
Procedure, shortened: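 CHO cells stably over-expressing ADRB2 were plated overnight at 37C, then dosed with compounds plus a stimulation mix containing 100uM IBMX and 25uM Ro-20-1724 for 0.5hr at room temperature. cAMP was measured by HTRF competition, 1hr.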

[15] = target: D(2) dopamine receptor (Homo sapiens) (UniProt P14416); test: Dopamine D2 receptor (DRD2) small molecule agonists, cell-based qHTS assay (AID 1963594); note: nearly all actives have a fitted effect of over 35% in size
Procedure, shortened: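 cAMP accumulation in DRD2-HEK293 cells measured by HTRF after 1 h detection; compounds added 10 min before NKH477 (200nM […]) forskolin-analogue stimulation, 30 min at room temperature, with Ro20-1724 present at 0.1 mM final.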

[16] = target: D(2) dopamine receptor (Homo sapiens) (UniProt P14416); test: Dopamine D2 receptor (DRD2) small molecule antagonists, cell-based qHTS assay (AID 1963595; active = well fitted inhibition curve with a large enough effect in the signal ratio in the repeat runs, with a control signal flat; the % refers to the signal ratio)
Procedure, shortened: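 HTRF cAMP read-out at 665 and 620 nm emission (340 nm excitation). Antagonist mode: compounds were tested against 12 nM quinpirole in DRD2-HEK293 cells, with 200 nM NKH477 raising cAMP and 0.1 mM Ro20-1724 blocking its breakdown.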

[17] = target: Gonadotropin-releasing hormone receptor (Homo sapiens) (UniProt P30968); test: Human gonadotropin-releasing hormone receptor (GnRHR) small molecule agonists, calcium flux assay in GnRHR-HEK293 cells (AID 1920063); note: nearly all actives have a fitted effect of over 35% in size
Procedure, shortened: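 Cells: HEK293 stably expressing human GnRHR. Steps: overnight (18 h) culture, 1 h calcium dye loading at 37 C, compound addition, kinetic fluorescence read at 480/540 nm. Each compound tested at 15 concentrations in triplicate.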

[18] = p53 small molecule agonists, cell-based qHTS assay with rat liver microsomes (AID 1963578)
Procedure, shortened: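 Agonist mode in p53RE-bla reporter cells, with compounds co-incubated 16 h at 37 C alongside 0.5 mg/mL rat liver microsomes and 0.5 mg/mL NADPH (final), followed by a 2 h LiveBLAzer detection step.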

[19] = p53 small molecule agonists, cell-based qHTS assay: qHTS cell viability counter screen (AID 1963581); note: nearly all actives have a fitted effect of over 45% in size
Procedure, shortened: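 Cells: HCT-116 with p53 response element-driven beta-lactamase. Treatment: 16 h, 37 C, compounds in DMSO. Read: CellTiter-Glo luminescence after 30 min RT.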

[20] = cAMP Responsive Elements (CRE) small molecule antagonists, cell-based qHTS assay (AID 1963591; active = well fitted inhibition curve with a large enough effect in the signal ratio in the repeat runs, not every such curve was filed as active; the % refers to the signal ratio)
Procedure, shortened: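 Antagonist mode: test compounds are co-incubated with the adenylyl cyclase activator NKH477 (0.25 uM final) on CRE-bla HEK293T cells for 3 h at 37 °C, followed by LiveBLAzer substrate loading.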
% is set by controls: 0 for no effect and ±100 for the full control effect.

Chain of Muscarinic acetylcholine receptor M1 (Homo sapiens) (P11229 whole entry, looked up): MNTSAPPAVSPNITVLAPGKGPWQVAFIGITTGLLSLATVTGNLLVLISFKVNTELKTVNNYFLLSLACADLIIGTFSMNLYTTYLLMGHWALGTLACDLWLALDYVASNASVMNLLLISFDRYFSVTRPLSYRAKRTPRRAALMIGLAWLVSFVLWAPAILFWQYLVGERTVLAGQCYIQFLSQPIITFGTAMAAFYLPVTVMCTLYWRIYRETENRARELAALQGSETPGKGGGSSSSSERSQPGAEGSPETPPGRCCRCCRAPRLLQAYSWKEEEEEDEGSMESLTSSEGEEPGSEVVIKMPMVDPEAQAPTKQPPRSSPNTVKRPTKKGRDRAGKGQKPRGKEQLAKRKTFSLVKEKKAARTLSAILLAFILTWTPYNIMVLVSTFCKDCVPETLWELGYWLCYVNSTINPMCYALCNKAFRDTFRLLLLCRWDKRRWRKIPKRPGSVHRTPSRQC
Chain of D(2) dopamine receptor (Homo sapiens) (P14416 whole entry, looked up): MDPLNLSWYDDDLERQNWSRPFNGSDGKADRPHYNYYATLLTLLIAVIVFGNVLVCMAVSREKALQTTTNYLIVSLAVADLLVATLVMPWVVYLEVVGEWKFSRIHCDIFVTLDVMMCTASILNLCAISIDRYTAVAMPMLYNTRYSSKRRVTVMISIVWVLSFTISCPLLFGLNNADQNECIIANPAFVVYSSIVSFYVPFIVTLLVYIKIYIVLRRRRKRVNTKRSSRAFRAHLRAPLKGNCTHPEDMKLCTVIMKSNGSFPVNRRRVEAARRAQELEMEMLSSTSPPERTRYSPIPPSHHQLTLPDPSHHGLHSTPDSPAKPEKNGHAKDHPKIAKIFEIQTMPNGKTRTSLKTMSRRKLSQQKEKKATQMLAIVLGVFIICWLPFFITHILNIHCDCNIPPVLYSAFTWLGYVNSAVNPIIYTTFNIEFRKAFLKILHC
Chain of Gonadotropin-releasing hormone receptor (Homo sapiens) (P30968 whole entry, looked up): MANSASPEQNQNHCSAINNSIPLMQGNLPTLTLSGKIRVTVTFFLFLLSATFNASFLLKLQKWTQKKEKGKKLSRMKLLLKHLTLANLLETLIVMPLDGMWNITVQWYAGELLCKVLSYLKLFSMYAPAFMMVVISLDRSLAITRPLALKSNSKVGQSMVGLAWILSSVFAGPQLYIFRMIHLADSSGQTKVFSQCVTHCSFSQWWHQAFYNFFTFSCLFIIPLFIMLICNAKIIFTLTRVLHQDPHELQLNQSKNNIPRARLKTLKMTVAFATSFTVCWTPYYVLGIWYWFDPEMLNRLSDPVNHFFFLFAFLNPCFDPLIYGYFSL
Chain of KiSS-1 receptor (Homo sapiens) (Q969F8 whole entry, looked up): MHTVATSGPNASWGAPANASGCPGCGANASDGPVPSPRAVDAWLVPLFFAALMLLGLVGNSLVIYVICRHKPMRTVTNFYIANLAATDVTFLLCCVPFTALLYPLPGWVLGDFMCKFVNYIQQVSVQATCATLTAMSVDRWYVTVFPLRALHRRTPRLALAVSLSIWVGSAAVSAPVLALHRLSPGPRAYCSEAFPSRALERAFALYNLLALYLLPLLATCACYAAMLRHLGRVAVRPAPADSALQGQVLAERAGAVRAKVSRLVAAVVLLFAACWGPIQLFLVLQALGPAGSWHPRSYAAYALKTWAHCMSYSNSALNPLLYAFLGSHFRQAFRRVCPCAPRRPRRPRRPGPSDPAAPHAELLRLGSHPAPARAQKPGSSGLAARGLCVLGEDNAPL
Chain of Beta-2 adrenergic receptor (Homo sapiens) (P07550 whole entry, looked up): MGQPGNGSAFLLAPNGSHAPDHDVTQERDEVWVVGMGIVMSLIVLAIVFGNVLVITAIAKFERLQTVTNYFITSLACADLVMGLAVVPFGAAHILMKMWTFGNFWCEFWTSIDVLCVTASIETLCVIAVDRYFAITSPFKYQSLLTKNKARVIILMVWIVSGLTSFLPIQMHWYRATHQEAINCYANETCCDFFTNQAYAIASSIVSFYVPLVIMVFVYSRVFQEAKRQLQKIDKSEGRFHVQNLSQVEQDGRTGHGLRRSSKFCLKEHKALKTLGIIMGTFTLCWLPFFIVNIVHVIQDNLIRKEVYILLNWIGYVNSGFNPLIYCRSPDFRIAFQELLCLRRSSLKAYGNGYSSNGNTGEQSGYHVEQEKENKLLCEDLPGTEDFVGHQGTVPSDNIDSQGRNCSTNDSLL
Chain of 5-hydroxytryptamine receptor 2A (Homo sapiens) (P28223 whole entry, looked up): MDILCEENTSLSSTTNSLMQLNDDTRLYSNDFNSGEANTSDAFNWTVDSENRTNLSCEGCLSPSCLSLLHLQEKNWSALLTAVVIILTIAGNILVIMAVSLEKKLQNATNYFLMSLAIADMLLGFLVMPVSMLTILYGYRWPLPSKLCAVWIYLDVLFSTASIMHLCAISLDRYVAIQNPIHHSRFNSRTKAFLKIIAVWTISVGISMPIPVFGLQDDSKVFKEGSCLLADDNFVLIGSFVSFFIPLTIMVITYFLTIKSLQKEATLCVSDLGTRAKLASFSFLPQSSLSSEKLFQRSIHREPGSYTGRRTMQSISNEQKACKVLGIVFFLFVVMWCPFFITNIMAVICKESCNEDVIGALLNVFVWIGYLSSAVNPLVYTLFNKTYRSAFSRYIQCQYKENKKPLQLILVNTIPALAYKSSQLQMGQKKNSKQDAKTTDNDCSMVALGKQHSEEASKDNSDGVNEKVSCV

Nc1nc(-c2ccccc2)c(Br)c(=O)[nH]1
inactive: Potency [1] | outcome [2] | outcome [3] | Potency [4] | Potency [5] | Potency [6] | Potency [7] | Potency [8] | Potency [9] | Potency [10] | Potency [11] | Potency [12] | Potency [13] | Potency [14] | Potency [15] | Potency [16]

Cc1ccccc1C(=O)O
inactive: Potency [1] | Potency [17] | outcome [3] | Potency [4] | Potency [18] | Potency [5] | Potency [19] | Potency [7] | Potency [8] | Potency [9] | Potency [10] | Potency [11] | Potency [12] | Potency [20] | Potency [15] | Potency [16]

Cc1cccc(CN2CCN(C(c3ccccc3)c3ccc(Cl)cc3)CC2)c1 (stereo not given)
inactive: Potency [1] | outcome [2] | outcome [3] | Potency [4] | Potency [18] | Potency [5] | Potency [6] | Potency [19] | Potency [9] | Potency [10] | Potency [11] | Potency [12] | Potency [20] | Potency [13] | Potency [14] | Potency [15] | Potency [16]

C[C@@H]1[C@H](O)[C@@H](C)/C=C/C=C\C=C\C=C\C=C\C=C\C=C\[C@H](O[C@@H]2O[C@H](C)[C@@H](O)[C@H](N)[C@@H]2O)C[C@@H]2O[C@](O)(C[C@@H](O)C[C@@H](O)[C@H](O)CC[C@@H](O)C[C@@H](O)CC(=O)O[C@H]1C)C[C@H](O)[C@H]2C(=O)O (stereo in doubt)
inactive: outcome [2] | outcome [3] | Potency [4] | Potency [18] | Potency [5] | Potency [19] | Potency [13] | Potency [14] | Potency [15] | Potency [16]
active: Potency [1] 68.6 µM

CN1CCN(CC(=O)N2c3ccccc3C(=O)Nc3cccnc32)CC1
inactive: activity change [17] -0.376% [at 5.22 µM, active compounds read high] | activation [2] 7.1% [at 6.97 µM] | activation [3] -0.198% [at 5.23 µM] | activation [4] 8.34% [at 5.99 µM] | activation [18] 0.0177% [at 5.99 µM] | activity change, negative = cytotoxicity [5] 5.54% [at 5.99 µM] | activity change, negative = cytotoxicity [6] 1.67% [at 5.99 µM] | activity change, negative = cytotoxicity [19] 22.9% [at 5.99 µM] | activation [7] -1.98% [at 5.99 µM] | activity, negative = inhibition [8] 57.8% [at 5.62 µM] | activation [9] 0.502% [at 7.02 µM] | activation [12] -0.47% [at 8.39 µM] | activity change, negative = inhibition [20] -9.03% [at 8.39 µM] | activity change, negative = inhibition [13] -1.73% [at 8.39 µM] | activation [14] -0.465% [at 8.39 µM] | activation [15] -0.938% [at 8.39 µM] | activity change, negative = inhibition [16] 3.87% [at 8.38 µM]

CC(C)(C)C1(CCc2ccc(Cl)cc2)CO1 (stereo not given)
inactive: Potency [1] | Potency [17] | outcome [3] | Potency [4] | Potency [18] | Potency [5] | Potency [6] | Potency [19] | Potency [9] | Potency [10] | Potency [11] | Potency [12] | Potency [20] | Potency [13] | Potency [15]

COC(=O)CCCCC(CCSS/C(CCO)=C(\C)N(C=O)Cc1cnc(C)nc1N)SC(C)=O (stereo not given)
inactive: Potency [17] | outcome [2] | Potency [4] | Potency [18] | Potency [6] | Potency [7] | Potency [9] | Potency [10] | Potency [11] | Potency [12] | Potency [20] | Potency [13] | Potency [14] | Potency [15] | Potency [16]

Nc1cccc(S(=O)(=O)c2cccc(N)c2)c1
inactive: Potency [1] | Potency [17] | outcome [3] | Potency [4] | Potency [18] | Potency [5] | Potency [6] | Potency [19] | Potency [8] | Potency [9] | Potency [10] | Potency [11] | Potency [12] | Potency [13] | Potency [14] | Potency [15] | Potency [16]

CC(C)SCc1ccco1
inactive: Potency [1] | outcome [2] | outcome [3] | Potency [4] | Potency [18] | Potency [5] | Potency [6] | Potency [19] | Potency [7] | Potency [8] | Potency [9] | Potency [11] | Potency [12] | Potency [13] | Potency [14] | Potency [16]

Nc1cc(C(=O)O)c(O)c(S(=O)(=O)O)c1
inactive: Potency [17] | outcome [2] | outcome [3] | Potency [4] | Potency [18] | Potency [5] | Potency [6] | Potency [19] | Potency [7] | Potency [8] | Potency [9] | Potency [10] | Potency [11] | Potency [12] | Potency [20] | Potency [15] | Potency [16]

COC(=O)/C=C\C(=O)O
inactive: Potency [17] | outcome [2] | outcome [3] | Potency [4] | Potency [18] | Potency [5] | Potency [6] | Potency [19] | Potency [7] | Potency [8] | Potency [9] | Potency [10] | Potency [11] | Potency [12] | Potency [20] | Potency [13] | Potency [15] | Potency [16]

CCOC(=O)c1ncn2c1CN(C)C(=O)c1cc(F)ccc1-2
inactive: Potency [17] | outcome [2] | outcome [3] | Potency [4] | Potency [18] | Potency [5] | Potency [6] | Potency [19] | Potency [7] | Potency [12] | Potency [20] | Potency [13] | Potency [14] | Potency [15] | Potency [16]
